Results as given in PubChem BioAssay (Tox21).
A structure can be active in one record and inactive in another. Active and inactive are the calls of the source. Unless noted, the call rests on the fitted dose curve.

Biological target: Estrogen receptor (Homo sapiens) (UniProt P03372)
Assay: qHTS assay to identify small molecule agonists of the estrogen receptor alpha (ER-alpha) signaling pathway (AID 743075);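 further: HEK293 GripTite cells with ER-alpha and UAS-driven beta-lactamase reporter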; further: potency means the concentration at half of the fitted maximal effect
Conditions: HEK293 ER-alpha-UAS-bla, beta-lactamase FRET ratio, 18 h; series mostly up to 70.1 µM; activation: at the top concentration
On the % scale 0 is the no-effect control and ±100 the full control effect.

Sequence of Estrogen receptor (Homo sapiens) (P03372 whole entry, looked up): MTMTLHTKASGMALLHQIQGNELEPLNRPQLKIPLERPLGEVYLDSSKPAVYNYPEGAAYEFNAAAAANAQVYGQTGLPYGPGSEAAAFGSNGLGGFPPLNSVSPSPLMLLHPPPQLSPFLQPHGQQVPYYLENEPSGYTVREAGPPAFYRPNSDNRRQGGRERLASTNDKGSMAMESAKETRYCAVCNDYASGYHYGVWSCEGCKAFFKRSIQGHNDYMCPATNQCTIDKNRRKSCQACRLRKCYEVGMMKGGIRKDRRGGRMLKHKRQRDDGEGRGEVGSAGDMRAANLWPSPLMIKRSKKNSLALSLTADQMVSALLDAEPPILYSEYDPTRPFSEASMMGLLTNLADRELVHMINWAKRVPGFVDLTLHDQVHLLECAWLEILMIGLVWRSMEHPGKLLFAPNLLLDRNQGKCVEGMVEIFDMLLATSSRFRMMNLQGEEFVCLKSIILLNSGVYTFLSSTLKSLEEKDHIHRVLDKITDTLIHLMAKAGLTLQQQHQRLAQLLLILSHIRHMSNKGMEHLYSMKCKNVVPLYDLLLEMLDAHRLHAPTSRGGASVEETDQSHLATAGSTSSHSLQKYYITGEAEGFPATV

SMILES | Potency | activation
Cc1cc(-c2ccc(N=Nc3ccc4c(S(=O)(=O)O)cc(S(=O)(=O)O)c(N)c4c3O)c(C)c2)ccc1N=Nc1ccc2c(S(=O)(=O)O)cc(S(=O)(=O)O)c(N)c2c1O | inactive | 
Clc1nc(C(Cl)(Cl)Cl)c(Cl)c(Cl)c1Cl |  | 0.543% (inactive)
O=C1c2ccccc2C(=O)C1c1ccc(F)cc1 |  | 7.85% (inactive)
CC(=O)OCC(=O)[C@@]1(O)CC[C@H]2[C@@H]3C[C@H](C)C4=CC(=O)C=C[C@]4(C)[C@H]3[C@@H](O)C[C@@]21C |  | 2% (inactive)
CC(C)c1ccc2sc3ccccc3c(=O)c2c1 |  | 7.78% (inactive)
N[C@H](C(=O)O)[C@@H]1CC(Cl)=NO1 |  | -2.77% (inactive)
NCc1cccc(C2CCN(C(=O)c3ccc(C#Cc4ccccc4F)o3)CC2)c1 |  | 16.6% (inactive)
O=C1CCC(c2ccc(-n3ccnc3)cc2)=NN1 |  | -1.39% (inactive)
COc1cc(/C=C/C(=O)CC(=O)/C=C/c2ccc(O)c(OC)c2)ccc1O |  | 26% (inactive)
O=C1OC(=O)c2cc(-c3ccc4c(c3)C(=O)OC4=O)ccc21 |  | -0.473% (inactive)
CCOc1ccc([N+](=O)[O-])cc1 | 6.26 µM [inconclusive] (active) | 
C[C@@H]1C[C@H]2[C@@H]3C[C@H](F)C4=CC(=O)C=C[C@]4(C)[C@@]3(Cl)[C@@H](O)C[C@]2(C)[C@H]1C(=O)COC(=O)C(C)(C)C |  | 3.91% (inactive)
CC(Cc1ccc(O)c(O)c1)C(C)Cc1ccc(O)c(O)c1 (stereo not drawn) | 0.0174 µM [inconclusive] (active) | 
NC(N)=NCCCCN=C(N)N | 5.35 µM [inconclusive] (active) | 
Cc1c(N)nc([C@H](CC(N)=O)NC[C@H](N)C(N)=O)nc1C(=O)N[C@H](C(=O)N[C@H](C)[C@@H](O)[C@H](C)C(=O)N[C@H](C(=O)NCCc1nc(-c2nc(C(=O)NCCCCN=C(N)N)cs2)cs1)[C@@H](C)O)[C@@H](O[C@@H]1O[C@@H](CO)[C@@H](O)[C@H](O)[C@@H]1O[C@H]1O[C@H](CO)[C@@H](O)[C@H](OC(N)=O)[C@@H]1O)c1cnc[nH]1 |  | 1.3% (inactive)
CC[C@@H](C(=O)[C@@H](C)[C@@H](O)[C@H](C)CCc1ccc(C)c(O)c1C(=O)O)[C@H]1O[C@](CC)([C@H]2CC[C@](O)(CC)[C@H](C)O2)C[C@@H]1C |  | -1.53% (inactive)
CCCCCCOC(=O)c1cccnc1 |  | -0.422% (inactive)
C[C@H]1O[C@@H](O[C@H]2CC[C@@]3(C)[C@H](CC[C@@H]4[C@@H]3C[C@@H](O)[C@]3(C)[C@@H](C5=CC(=O)OC5)CC[C@]43O)C2)C[C@H](O)[C@@H]1O[C@H]1C[C@H](O)[C@H](O[C@H]2C[C@H](O)[C@H](O[C@@H]3O[C@H](CO)[C@@H](O)[C@H](O)[C@H]3O)[C@@H](C)O2)[C@@H](C)O1 |  | -6.43% (inactive)
Oc1ccc(Cl)c2c1CCC2 |  | 10.7% (inactive)

Biological target: Estrogen receptor (Homo sapiens) (UniProt P03372)
Assay: qHTS assay to identify small molecule agonists of the estrogen receptor alpha (ER-alpha) signaling pathway using the BG1 cell line (AID 743079; active means well fitted activation curve with a large enough effect in the repeat runs; inconclusive means weak or mixed curves, or effect the other way; inactive means no such curve, though single readings can be large or run the other way; further: nearly all actives have a fitted effect of over 20% in size; further: potency means the concentration at half of the fitted maximal effect)
Conditions: BG1Luc4E2 cells, ERE-luciferase agonist, 22 h; series mostly up to 70.3 µM; activation: at the top concentration

SMILES | activation | Potency
O=C1c2ccccc2C(=O)C1c1ccc(F)cc1 | 5.09% (inactive) | 
CC(=O)OCC(=O)[C@@]1(O)CC[C@H]2[C@@H]3C[C@H](C)C4=CC(=O)C=C[C@]4(C)[C@H]3[C@@H](O)C[C@@]21C |  | 18.8 µM (active)
CC(C)c1ccc2sc3ccccc3c(=O)c2c1 |  | 6.11 µM (active)
N[C@H](C(=O)O)[C@@H]1CC(Cl)=NO1 | 0.821% (inactive) | 
O=C1CCC(c2ccc(-n3ccnc3)cc2)=NN1 | -6.67% (inactive) | 
COc1cc(/C=C/C(=O)CC(=O)/C=C/c2ccc(O)c(OC)c2)ccc1O |  | 23.7 µM (active) and inactive
O=C1OC(=O)c2cc(-c3ccc4c(c3)C(=O)OC4=O)ccc21 | 17.4% (inactive) | 
CCOc1ccc([N+](=O)[O-])cc1 |  | 1.96 µM (active)
CCCCCCCCCC[N+](C)(CCCCCCCCCC)CCC[Si](OC)(OC)OC | -1.39% (inactive) | 
C[C@@H]1C[C@H]2[C@@H]3C[C@H](F)C4=CC(=O)C=C[C@]4(C)[C@@]3(Cl)[C@@H](O)C[C@]2(C)[C@H]1C(=O)COC(=O)C(C)(C)C | 12.2% (inactive) | 
O=C1OC(O)C(C(Cl)Cl)=C1Cl (stereo not drawn) | -13.2% [at 95 µM] (inactive) | 
NC(N)=NCCCCN=C(N)N |  | 0.473 µM (active)
Cc1c(N)nc([C@H](CC(N)=O)NC[C@H](N)C(N)=O)nc1C(=O)N[C@H](C(=O)N[C@H](C)[C@@H](O)[C@H](C)C(=O)N[C@H](C(=O)NCCc1nc(-c2nc(C(=O)NCCCCN=C(N)N)cs2)cs1)[C@@H](C)O)[C@@H](O[C@@H]1O[C@@H](CO)[C@@H](O)[C@H](O)[C@@H]1O[C@H]1O[C@H](CO)[C@@H](O)[C@H](OC(N)=O)[C@@H]1O)c1cnc[nH]1 |  | inactive
CC[C@@H](C(=O)[C@@H](C)[C@@H](O)[C@H](C)CCc1ccc(C)c(O)c1C(=O)O)[C@H]1O[C@](CC)([C@H]2CC[C@](O)(CC)[C@H](C)O2)C[C@@H]1C | -19.4% (inactive) | 
CCCCCCOC(=O)c1cccnc1 | 7.31% (inactive) | 
Oc1ccc(Cl)c2c1CCC2 | 3.06% (inactive) | 

System: not listed separately
Assay: qHTS assay to identify small molecule antagonists of the estrogen receptor alpha (ER-alpha) signaling pathway using the BG1 cell line (AID 743080);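 further: BG1 cells stimulated with 17beta-estradiol alongside compound; nearly all actives have a fitted effect of over 25% in size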
Conditions: BG1Luc4E2 ERE-luciferase antagonist mode, luminescence; series mostly up to 70.3 µM; activity change, negative = inhibition: at the top concentration
Procedure, shortened: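 Readout is ONE-Glo luminescence, taken 30 min at room temperature after reagent addition, preceded by a CellTiter-Fluor viability read; BG1-Luc-4E2 cells had received compound and 17beta-estradiol for 21.5 h at 37 C.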

SMILES | activity change, negative = inhibition | Potency
O=C1c2ccccc2C(=O)C1c1ccc(F)cc1 | 4.3% (inactive) | 
N[C@H](C(=O)O)[C@@H]1CC(Cl)=NO1 | -16.7% (inactive) | 
O=C1CCC(c2ccc(-n3ccnc3)cc2)=NN1 | -2.03% (inactive) | 
COc1cc(/C=C/C(=O)CC(=O)/C=C/c2ccc(O)c(OC)c2)ccc1O |  | inactive
O=C1OC(=O)c2cc(-c3ccc4c(c3)C(=O)OC4=O)ccc21 | -8% (inactive) | 
CCCCCCCCCC[N+](C)(CCCCCCCCCC)CCC[Si](OC)(OC)OC | 2.88% (inactive) | 
CC(Cc1ccc(O)c(O)c1)C(C)Cc1ccc(O)c(O)c1 (stereo not drawn) | -19.4% (inactive) | 
O=C1OC(O)C(C(Cl)Cl)=C1Cl (stereo not drawn) | -25.4% [at 95 µM] (inactive) | 
NC(N)=NCCCCN=C(N)N | -7.6% (inactive) | 
NC(=O)CC[C@@H]1NC(=O)[C@H](Cc2ccccc2)NC(=O)[C@H](Cc2ccc(O)cc2)NC(=O)[C@@H](N)CSSC[C@@H](C(=O)N2CCC[C@H]2C(=O)N[C@@H](CCCN=C(N)N)C(=O)NCC(N)=O)NC(=O)[C@H](CC(N)=O)NC1=O |  | inactive
CCCCCCOC(=O)c1cccnc1 | -19.8% (inactive) | 
CC(C)C[C@H](NC(=O)[C@@H](COC(C)(C)C)NC(=O)[C@H](Cc1ccc(O)cc1)NC(=O)[C@H](CO)NC(=O)[C@H](Cc1c[nH]c2ccccc12)NC(=O)[C@H](Cc1cnc[nH]1)NC(=O)[C@@H]1CCC(=O)N1)C(=O)N[C@@H](CCCN=C(N)N)C(=O)N1CCC[C@H]1C(=O)NNC(N)=O |  | inactive
Oc1ccc(Cl)c2c1CCC2 | 1.2% (inactive) | 
